# In the library only some 4.1% were active in any assay of this set; here they are far more common.
# CHT inh = inhibitors of human choline transporter CHT; CHT-expressing cells, membrane potential dye, choline response; active compounds read low; B-score at 10 µM; actives 0.86% (n = 310,000); AID 488975;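 active = B-score over 3 SD under the library average, and starting fluorescence ratio not unusually high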;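 also: choline stimulus applied at its EC90 after an EC20 pre-addition; B-score computed on integrated fluorescence ratio after choline addition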
# SUMO Mot1 rescue = inhibitors of SUMOylation pathway: yeast Mot1-301 growth rescue; S. cerevisiae Mot1-301 growth rescue, ATP luminescence, 38.5C; percent above DMSO median, 100 means doubled; growth rescue, % at 18.8 µM; actives 1% (n = 320,000);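 active = every valid replicate shows activation above 250% relative to neutral control wells; inactive = the rest, any valid replicate at or below 250%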
# CHT allo act = allosterically activates the human high affinity choline transporter. B-score at 10 µM. AID 488977. CHT-expressing cells, membrane potential dye, choline EC20; active compounds read high; LV-AA mutant CHT in HEK293 cells. Q9GZV3. actives 0.49% (n = 310,000);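 active = initial fluorescence not abnormally high and integrated response B-score, plate-corrected, over 3 SD above library mean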
# MEKK3 PB1 HTS = raises or lowers MEK5 binding to the human MEKK3 PB1 domain; Q99759; bead-based flow cytometry, Alexa488-MEK5 binding to MEKK3; actives lie on both sides; 0 = blocked by unlabeled MEK5, 100 = vehicle; binding response (% of control), % at 10 µM; actives 1.4% (n = 290,000); AID 1529;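 active = binding response more than 3 SD above or below the average of its plate-row segment, actives on both sides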;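 also: Alexa488 bead fluorescence after subtracting the streptavidin-only scavenger bead signal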
# Target sequence (Q99759 whole entry, looked up, the tested form may be a part): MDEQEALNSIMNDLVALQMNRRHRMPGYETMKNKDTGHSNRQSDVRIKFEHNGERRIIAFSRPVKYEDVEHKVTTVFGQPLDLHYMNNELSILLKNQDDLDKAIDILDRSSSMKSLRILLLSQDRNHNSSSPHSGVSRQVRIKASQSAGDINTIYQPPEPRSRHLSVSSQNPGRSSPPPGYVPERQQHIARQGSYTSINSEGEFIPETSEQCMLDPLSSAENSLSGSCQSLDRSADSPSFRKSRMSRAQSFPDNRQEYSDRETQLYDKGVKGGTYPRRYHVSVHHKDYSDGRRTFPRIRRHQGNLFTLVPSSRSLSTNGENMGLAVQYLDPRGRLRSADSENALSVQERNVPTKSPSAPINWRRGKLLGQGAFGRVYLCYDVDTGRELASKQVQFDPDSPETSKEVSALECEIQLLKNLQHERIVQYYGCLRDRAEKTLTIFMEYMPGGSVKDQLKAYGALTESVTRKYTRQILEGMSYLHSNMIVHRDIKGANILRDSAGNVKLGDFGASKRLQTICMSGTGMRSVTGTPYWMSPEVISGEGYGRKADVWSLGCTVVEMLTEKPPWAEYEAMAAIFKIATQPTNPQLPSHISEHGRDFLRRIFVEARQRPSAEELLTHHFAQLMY
# MEKK2 WT-MEK5 = raises or lowers MEK5 binding to wildtype human MEKK2 PB1 domain; Q9Y2U5; bead flow cytometry, Alexa488-MEK5 binding to MEKK2 WT; actives lie on both sides; binding response (% of control), % at 10 µM; actives 1.1% (n = 290,000); AID 1531; in the data active = binding response below about 67% or above about 130%
# MEKK2 mut-MEK5 = signal of MEK5 binding to mutant human MEKK2 PB1 domain | bead flow cytometry, Alexa488-MEK5 binding to MEKK2 mutant | percent response, % at 10 µM | actives 0.35% (n = 290,000) | AID 1530; in the data active = percent response above about 24%, passing the limit was not always enough
# Hits are given with their value; 0 = inactive; - = no result shown; + = active, no number; ! = not confirmed by another sample; [ ] = another dose, or the depositor's remark.
SMILES,CHT inh,SUMO Mot1 rescue,CHT allo act,MEKK3 PB1 HTS,MEKK2 WT-MEK5,MEKK2 mut-MEK5
COc1cc(OC)c2ccc(=O)oc2c1C(CCN1CCN(c2ccccc2)CC1)c1ccc(N(C)C)cc1 (centres undefined),0,0,0,0,0,0
O=C(c1ccc2c(c1)OCCO2)N1CCN(Cc2ccccc2)CC1,0,0,0,0,0,0
CCOc1cc(/C=C2\C(=O)N(CCc3ccc(OC)c(OC)c3)C(C)=C2C(=O)OC)ccc1O,0,0,0,60[inhibitor],0,0
CN(C)CCNC(=O)c1csc(Nc2cccc3ccccc23)n1,-9.9,0,0,0,0,0
O=C(NCCCN1CCCCCC1)c1cc2c(=O)oc3ccccc3c2s1,0,0,0,0,136,0
COc1cccc2c(=O)cc(C)n(CC(=O)Nc3ccccc3C)c12,0,0,0,0,0,0
Cc1cc(OCc2nnc(SC(C)C(=O)O)n2Cc2ccccc2)ccc1Cl (centres undefined),-,-,-,0,0,0
CC(C)CC(=O)Nc1nc2ccc(S(C)(=O)=O)cc2s1,0,0,0,0,-11,0
O=C(Cc1ccc(S(=O)(=O)N2CCOCC2)s1)Nc1cc(Cl)ccc1Cl,-,0,-,-,-,-
O=S(=O)(Cc1ccc(Cl)cc1)c1ncc(CO)n1Cc1ccccc1,0,+,0,0,0,0
O=C(Nc1ccccc1)C(c1ccccc1)c1ccccc1,0,0,0,0,0,0
CCC(=O)Nc1nc2ccc(S(C)(=O)=O)cc2s1,0,0,0,0,0,0
CCCN(CC1CC1)C(=O)CSc1ncnc2sccc12,0,0,0,0,0,0
Cc1c(Cc2ccc3c(c2)OCO3)sc(NC(=O)c2ccc3ccccc3c2)c1C(N)=O,-6.6,0,0,0,0,0
CCN(CCCNC(=O)CN(C)S(=O)(=O)c1ccc2c(c1)CCC(=O)N2)c1cccc(C)c1,0,0,0,0,0,0
O=C(O)C1C2CCC(O2)C1C(=O)Nc1ccc(Cl)cc1F (centres undefined),0,633,0,0,0,0
COc1ccc(OC)c(NS(=O)(=O)c2ccc(NC(C)=O)cc2)c1,0,273,0,0,0,0
Cn1c(SCC(=O)NCC2CCCO2)ncc(C(=O)Nc2ccccc2)c1=O (centres undefined),0,418,0,-,-,-
O=C(NCc1ccco1)/C(=C/C=C/c1ccccc1)NC(=O)c1ccco1,0,0,0,0,0,0
CS(=O)(=O)c1ccc2nc(NC(=O)CN3CCC(Cc4ccccc4)CC3)sc2c1,0,294,0,0,0,0
O=C(Nc1ccccc1Cl)c1ccc2nc(N3CCOCC3)sc2c1,0,0,0,0,0,0
CCN1C(=O)CSC1=NC12CC3CC(CC(C3)C1)C2,0,0,0,0,0,0
CN(C)CCCN(C(=O)c1ccc(C(=O)c2ccccc2)cc1)c1nc2ccc(F)cc2s1,0,0,0,0,174,0
CCOCCCNc1nc2c(C)cccn2c(=O)c1/C=C1\SC(=S)N(C(C)CC)C1=O (centres undefined),0,0,0,28[inhibitor],-,127
Cc1ccc2sc(N(CCN(C)C)C(=O)c3ccc4ccccc4c3)nc2c1C,0,0,0,0,161,0
SMILES,CHT inh,SUMO Mot1 rescue,CHT allo act,MEKK3 PB1 HTS,MEKK2 WT-MEK5,MEKK2 mut-MEK5
CC(=O)NC(NC(=S)Nc1ccc(C)cc1C)C(Cl)(Cl)Cl (centres undefined),0,0,0,0,0,0
O=C(Cc1ccccc1)Nc1nc(-c2cccc([N+](=O)[O-])c2)cs1,0,0,0,0,0,0
O=c1[nH]c(N2CCN(Cc3ccccc3)CC2)nc2c1CCC2,0,0,0,0,0,0
Cc1ccn2c(C=O)c(-c3ccc(F)cc3)c(C=O)c2c1,0,0,0,0,-3.0,0
COCCNC(=O)CSc1ccccc1C(=O)NCC1CCCCC1,0,+,0,0,0,0
CCN(Cc1cc(=O)n2ccsc2n1)Cc1nc2ccccc2c(=O)[nH]1,0,0,0,0,0,0
Clc1ccc(C(Cn2ccnc2)OCc2c(Cl)cccc2Cl)c(Cl)c1 (centres undefined),0,346,0,-,-,-
COc1cc2c(cc1OC)C(c1ccc(-c3ccccc3Cl)o1)=NCC2,0,0,6.6,0,0,0
Cc1cc(C)cc(NC(=O)Nc2ccc(-n3ccc(C(F)(F)F)n3)cc2)c1,0,0,0,0,0,0
COc1ccc(C(=O)c2sc(Nc3ccccc3)nc2C)cc1,0,0,0,0,135,0
NC(=O)c1sc2nc(-c3ccccc3)c3c(c2c1N)CCCC3,0,0,0,0,0,0
Cc1cc(Cl)n2nc(C)c(-c3ccc(Cl)cc3)c2n1,0,-,0,0,0,0
CCCc1cc(=O)oc2c3c(cc(OCC(=O)NCCCn4ccnc4)c12)OC(C)(C)CC3,0,412,0,0,0,0
c1ccc(COc2ccc(OCCn3cncn3)cc2)cc1,0,252,0,0,0,0
C[C@@]12C(=O)Nc3ccc(Cl)cc3C(=O)N1[C@H]1c3ccccc3OC[C@@H]1[C@@H]2c1ccccc1,0,543,0,-,-,-
COC(=O)Cc1ccc(NC(=S)NCCCN2CCOCC2)cc1,-6.8,0,0,0,0,0
COc1ccccc1C(c1nnnn1CCc1ccccc1)N1CCN(c2ccccc2)CC1 (centres undefined),0,0,0,0,0,0
c1ccc(C2=Nn3c(nnc3-c3cccs3)SC2)cc1,0,0,0,0,0,0
CC1=NN(C(=O)c2ccc(Cn3nc(C)c([N+](=O)[O-])c3C)cc2)C(O)(C(F)(F)F)C1 (centres undefined),0,0,0,0,0,0
O=C(OCC(=O)N1CCOCC1)c1ccccc1OCc1ccccc1,-,0,-,-,-,-
CC1(C)C(=S)N(Cc2ccccc2)c2ccccc21,0,0,0,0,0,0
Cc1ccc(/C=C2/SC(=S)N(C3CCCCC3)C2=O)o1,0,0,0,0,56[inhibitor],0
O=C1CC(c2ccccc2)CC(O)=C1C=NCCN1CCN(Cc2ccccc2)CC1 (centres undefined),0,0,0,0,0,0
COc1cccc2c(N/N=C/c3ccc(O)c(O)c3)cc(C)nc12,0,0,0,0,0,0
